Bioassay records (PubChem BioAssay)
HCMV inh – blocks human cytomegalovirus replication; HFF cells, HCMV-luciferase reporter, 72 h; hits give low values; activity change, negative = inhibition, % at 57.5 µM; 410,000 tested, 4.5% active; AID 1259415; in the data active means activity change below about -60%; inconclusive means no clear call, values can overlap the other calls; inactive means above about -39%
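Luciferase read-out from HCMV-luciferase-infected HFFs (MOI 1 PFU/cell) 72 h post infection at 37C; compounds added after 16 h cell attachment; activity normalized between buffer-only basal and Salinomycin (10uM) inhibitor controls.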
Pf growth 96h – P. falciparum growth inhibition at 96 hour, primary screen for plastid delayed-death inhibitors; P. falciparum luciferase reporter growth, 96 h; Potency, µM (series often up to 28.7 µM), actives largely listed as inhibitors; 320,000 tested, 6.9% active
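P. falciparum expressing integrated firefly luciferase, in erythrocytes at 2% hematocrit, 0.05% parasitemia, incubated with compounds 96 h at 37 C, 5% CO2. Growth inhibition read as loss of luminescence; two-generation exposure targets delayed-death apicoplast inhibitors.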
Cycloheximide cs – counter-screen for Shiga toxin inhibitors: cycloheximide protein synthesis inhibition; 300,000 tested, 12% active; max response, %; cell reporter, cycloheximide protein synthesis inhibition counterscreen; in the data active means max response mostly above about 13%, no sharp cut-off; inactive means mostly below about 14%; further: read at 38.3 µM for the half of the compounds with a filed dose
Pf growth 48h – P. falciparum growth inhibition at 48 hours (one generation); P. falciparum luciferase growth in erythrocytes, 48 h; Potency, µM (titrated, usually from 28.7 µM), most hits filed as inhibitors; 310,000 tested, 5.9% active; AID 504832
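Firefly luciferase activity from engineered P. falciparum reports growth; inhibitors lower the luminescent signal. Cultures contained 2% hematocrit erythrocytes at 0.1% final parasitemia.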
Shiga inhibitor – Shiga toxin inhibition; Vero cells, Shiga toxin protein synthesis inhibition reporter; inhibition, % at 38.7 µM; 290,000 tested, 9.2% active; AID 2315; in the data active means inhibition mostly above about 28%, no sharp cut-off; inactive means mostly below about 43%
Each line names hits and unclear results; the compound was inactive in the other large screens. Compounds with a hit are over-represented: about 20% of the library has one in this group of screens. Unless noted, the call rests on the fitted dose curve; in most records, active means well fitted inhibition curve with a large enough effect; inconclusive means small, poorly fitted or top-dose-only effect, or another doubt; inactive means no such curve, though single readings can be large or run the other way.

Clc1ccc(COc2ccccn2)c(Cl)c1	Pf growth 96h inconclusive
CCOC(=O)C1CCN(c2nc(N)c3c(N)nc(SCC(=O)O)cc3c2C#N)CC1	Pf growth 96h 2.62µM, Pf growth 48h 2.62µM
O=C(Cc1ccccc1)Nc1nnc(-c2cccs2)s1	Cycloheximide cs 25
O=C(NCCCc1ccccc1)C1CCC(=O)N(Cc2ccc(Cl)cc2)C1 (centres undefined)	Pf growth 96h inconclusive, Cycloheximide cs 35.5, Shiga inhibitor 38.2
O=S1(=O)CCN(Cc2ccc(Cl)c(Cl)c2)CC1	HCMV inh inconclusive
Cc1ccc(S(=O)(=O)N2CCN(C(=O)c3n[nH]c4ccccc34)CC2)cc1	HCMV inh inconclusive, Pf growth 96h 12µM, Pf growth 48h 2.6µM (no result: Cycloheximide cs, Shiga inhibitor)
COc1ccc(CNC(=S)Nc2cccc(Cl)c2)cc1	none (no result: Pf growth 96h, Cycloheximide cs, Pf growth 48h, Shiga inhibitor)
O=C(CSc1oc(-c2ccccc2)nc1S(=O)(=O)c1ccc(F)cc1)NCC1CCCO1 (centres undefined)	none
CCc1ccc(NC(=O)C2CCN(S(=O)(=O)c3ccc4c(c3)CC(C)N4C(C)=O)CC2)cc1 (centres undefined)	HCMV inh -93, Pf growth 96h inconclusive, Pf growth 48h inconclusive
CCCCCCCCCC[n+]1cccc2c3ccccc3ccc21	HCMV inh -108, Pf growth 96h inconclusive, Pf growth 48h 2.1µM
Cc1cc(=O)n(C)c2ccccc12	none
O=C(/C=C/c1ccccc1Cl)Nc1ccc2c(c1)C(=O)NC2=O	Shiga inhibitor 58
OC(CN1CCOCC1)CN1CCOCC1	HCMV inh -65
CC(C)Sc1nc2sc3c(c2c2nnc(SCC(=O)NCc4ccco4)n12)CCCC3	Pf growth 96h inconclusive, Pf growth 48h 6.6µM
COc1ccc(OC)c(CCNC(=O)c2ccc3c(c2)N(Cc2ccc(C)cc2)CCS3)c1	none (no result: Pf growth 96h, Cycloheximide cs, Pf growth 48h, Shiga inhibitor)
O=C(N/N=C/c1ccc[nH]1)c1ccncc1	none
COc1ccccc1NC(=O)c1sc2ncn(Cc3ccc(C)cc3)c(=O)c2c1C	HCMV inh inconclusive, Pf growth 96h inconclusive, Pf growth 48h inconclusive
O=c1oc(Nc2ccccc2Cl)nc2ccccc12	Cycloheximide cs 23.0
COc1ccc(C2=C(C)C(=NCCCN3CCN(c4cc(C)ccc4C)CC3)NS2(=O)=O)cc1	HCMV inh -91 (no result: Pf growth 96h, Cycloheximide cs, Pf growth 48h, Shiga inhibitor)
CCOC(=O)CC(=O)CSc1nc(-c2cccnc2)ccc1C#N	Cycloheximide cs 14, Pf growth 48h 10µM (no result: Pf growth 96h)
O=C(Cn1ccc2ccccc2c1=O)NCCC(=O)N1CCN(c2cccc(Cl)c2)CC1	Pf growth 96h 7.38µM (no result: Pf growth 48h)
Cn1c2ccccc2c(=O)c2c(=O)n(C3CCCCC3)c(-c3ccco3)nc21	HCMV inh -63.4, Pf growth 96h 4.15µM, Pf growth 48h 4.65µM
O=C(CNCc1ccc(F)cc1)Nc1ccccc1[N+](=O)[O-]	none
CN1CCN(/N=C/c2nc(-c3ccccc3)n3ccccc23)CC1	Shiga inhibitor 41
CC(=O)Nc1ccc(CN2CCC(CO)(CCOc3ccccc3)CC2)cc1	Pf growth 96h inconclusive
CC1(C)CC(=O)C=C(c2ccc3ccccc3c2)C1	none (no result: Cycloheximide cs, Shiga inhibitor)
COc1ccc(CCN=CC2=C(O)CC(C)(C)CC2=O)cc1	HCMV inh inconclusive
O=C(N=C1SC2CS(=O)(=O)CC2N1Cc1ccc(Cl)cc1)C1CC1 (centres undefined)	none
COc1cccc2cc(-c3nnc(Nc4c(F)cccc4F)s3)c(=O)oc12	none (no result: Pf growth 96h, Cycloheximide cs, Pf growth 48h, Shiga inhibitor)
Cc1ccccc1OCc1nc2ccccc2c(=O)n1/N=C/c1cn[nH]c1-c1ccccc1	Pf growth 96h inconclusive, Pf growth 48h inconclusive
S=C(Nc1ccc2c(c1)OCO2)N1CCN(Cc2ccco2)CC1	Cycloheximide cs 20, Shiga inhibitor 28
COc1ccccc1N(C(=O)CNC(=O)c1ccco1)C(C(=O)NC1CCCC1)c1ccco1 (centres undefined)	none
O=C(N/N=C/c1ccccc1Cl)C1CC1	none
